High-throughput results from PubChem BioAssay.
TWEAK Fn14 block: inhibitors of TWEAK-Fn14 signaling, primary screen, luciferase reporter cells, uHTS; hit rate 2% among 360,000; AID 1159606, 2016; TWEAK-stimulated Fn14 reporter cells, luciferase luminescence, 8 h; inhibition, % at 10 µM; in the data active = inhibition above about 50%
HSF1 inhib: HSF1 inhibitors in luciferase reporter cells, primary screen, cell-based, NIH3T3, luminescence | NIH3T3-HGL HSE-luciferase, MG132-induced, luminescence 8 h; hits give low values | activity change, negative = inhibition, % at 7.5 µM (by protocol) | hit rate 0.77% among 300,000;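 active = more than half of replicate wells show activity change below -50%, luminescence cut by over half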;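 also: luciferase reports HSF-1 transcriptional activity via heat shock element; 0% = median of DMSO wells and -100% = zero luminescence signal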
HSF1 activator: HSF-1 activators, primary screen, NIH3T3-HGL cells, MG132 stress, luminescence, single point | NIH3T3-HGL HSF-1 luciferase reporter, 8 h; 100% = twice DMSO control signal | activation, % at 9 µM | hit rate 1.7% among 300,000;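 active = mean replicate activation of at least 50% with a set share of replicates each reaching 50%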;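 also: 0% = median of the neutral control wells and 100% = twice that signal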
LMP1 NFkB inh: EBV LMP1-driven NF-kappaB luciferase reporter inhibitors, primary screen, cell-based, luminescence, single point; LMP1-induced NF-kappaB luciferase reporter cells; inhibition, % at 12.5 µM; hit rate 0.69% among 350,000; AID 504558, 2011; in the data active = inhibition above about 41%;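 also: 0% = neutral control wells and 100% = reference inhibitor control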
TROY signal inh: inhibitors of TROY-driven NF-kB signaling, primary screen, Q293 LMP1-TROYcd cells, NF-kB luciferase, uHTS; Q293 LMP1-TROYcd NF-kB luciferase reporter, 4 h; inhibition, % at 10 µM; hit rate 0.98% among 360,000;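 active = compounds whose plate-normalised and pattern-corrected inhibition of the luciferase reporter signal at the single screening dose is 50% or more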
LGR2 antag: inhibitors of bursicon-induced LGR2 CRE-luciferase signal, primary screen, cell-based, HEK293, CRE-luciferase reporter, bursicon stimulation | Drosophila bursicon receptor LGR2 (rickets) | bursicon-stimulated, 4 h | inhibition, % at 9.99 µM | hit rate 0.35% among 380,000 | AID 720647, 2013;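 active = drop in luminescence signal, shown as inhibition above about 50% in the replicate tests, limit read from the data, passing the limit was not always enough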;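 also: agonist challenge used bursicon conditioned medium at about half maximal strength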
* hit, by the source's call; nt = not tested or not shown. A selection: hits, their analogues and other compounds. The true share with any hit is near 3.6%.

SMILES	TWEAK Fn14 block	HSF1 inhib	HSF1 activator	LMP1 NFkB inh	TROY signal inh	LGR2 antag
CCCCN(CCCC)c1ncnc2nc[nH]c12	59*	-24	-32	3	33	-12
Cc1ccc(NC(=O)CSc2nsc(SCC(=O)Nc3ccc(C)cc3C)c2C#N)c(C)c1	-45	-4	9	-5	7	1
Cn1nc(C(=O)NC2CCCC2)c2ccccc2c1=O	-13	nt	nt	-12	-16	-5
c1ccc(-c2ncc3c(ccc4ccccc43)n2)cc1	84*	-8	-18	19	51*	81*
C[C@H](CO)N1C[C@H](C)[C@@H](CN(C)Cc2ccc(Cl)c(Cl)c2)Oc2ccc(NC(=O)CCCN(C)C)cc2CC1=O	nt	nt	nt	nt	nt	-1
COc1ccc2[nH]c3c(c2c1)CCNC3=O	61*	-25	-25	17	25	-13
CC1(C(=O)OCC(=O)Nc2nc(-c3ccc(F)c(F)c3)cs2)CC1(Cl)Cl (stereo unspecified)	72*	5	8	-3	82*	19
Cc1cccc(Nc2nc(N)c([N+](=O)[O-])c(N3CCCC(C)C3)n2)c1 (stereo unspecified)	64*	-3	18	10	36	4
CCCN(C)C[C@H]1Oc2ncc(C#CCN(C)C)cc2C(=O)N([C@@H](C)CO)C[C@@H]1C	nt	nt	nt	nt	nt	-7
O=C(COc1ccc(S(=O)(=O)N2CCOCC2)cc1)N1CCOCC1	3	nt	nt	-7	0	-27
Cc1cc(C)n(-c2nc3ccccc3nc2N2CCN(C(=O)c3ccccc3)CC2)n1	-2	21	52*	-15	-21	22
Oc1c(CN2CCCCC2)cc(COCc2ccccc2)c2cccnc12	-14	-3	4	79*	10	nt
COc1ccccc1CNC(=O)N1CCN(c2ccccc2)CC1	7	-4	-5	-6	-14	-2
O=C(CCS(=O)(=O)c1ccc(Cl)cc1)Nc1nccs1	5	nt	nt	-8	57*	-17
C=CCn1c(=O)c2ccccc2n2c(SCC(=O)Nc3sc(C)c(CC)c3C(=O)OCC)nnc12	-16	20	54*	1	18	7
Cc1[nH]c2ccccc2c1C(=O)/C=C\c1ccccc1Cl	11	43	46	-25	-40	-45
CCCc1ccc(-c2cc(C(=O)NN3CCOCC3)c3ccccc3n2)cc1	-9	22	30	-15	-52	2
COc1ccc(NC(=O)C2C3C=CC(O3)C2C(=O)O)cc1 (stereo unspecified)	5	-8	-3	-6	-26	7
Cc1ccc(C(=O)Nc2ccc3ccccc3c2)cc1	87*	-35	-39	17	54*	nt
COc1cccc(Nc2ccc(C(=O)O)cc2N)c1	23	-66*	-69	nt	2	-27
CO[C@@H]1CN(C)C(=O)c2cc(NS(C)(=O)=O)ccc2OC[C@H](C)N(CC2CC2)C[C@H]1C	nt	nt	nt	nt	nt	-15
Cc1nc2ccccn2c1C(=O)Nc1ccc2c(c1)OCCO2	85*	-47	-54	25	67*	nt
NC(=O)c1ccsc1NC(=O)c1ccc(N2CCCC2=O)cc1	43	nt	nt	23	9	72*
COc1ccc2cc3c(N)nn(C(=O)Cc4c[nH]c5ccccc45)c3nc2c1	95*	-54*	-65	75*	67*	88*
CC(C)(C)OC(=O)NCC(=O)N1CCC(C(=O)O)CC1	7	-13	-30	5	-4	nt
SMILES	TWEAK Fn14 block	HSF1 inhib	HSF1 activator	LMP1 NFkB inh	TROY signal inh	LGR2 antag
CC(C)c1ccc(OCC(=O)NNC(=O)c2cnccn2)cc1	-6	-5	-19	55*	-15	-2
CCOC(=O)N1CCN(Cc2nc(N)nc(Nc3ccc(OC)cc3)n2)CC1	-3	-12	-11	-6	-7	-7
C=CCn1c(=O)/c(=C/c2ccc(Cl)cc2)s/c1=C(\C#N)c1nnc2n1CCCCC2	32	nt	nt	71*	-1	46
O=C([C@H]1[C@H](CO)[C@H]2Cn3c(ccc(-c4ccccc4)c3=O)[C@@H]1N2CCC(F)(F)F)N1CCOCC1	nt	nt	nt	nt	nt	-11
O=C(CNC(=O)c1ccccc1)c1ccccc1	50*	12	5	5	-24	16
CC(=O)O[C@H]1CC[C@@]2(C)C(=CC[C@H]3[C@@H]4CC[C@H](C(C)=O)[C@@]4(C)CC[C@@H]32)C1	-12	-31	-38	54*	5	-3
